Screen size: about 360,000 compounds; about 2,000 (0.56%) were called active.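 How the source made its calls: active means activation above the average of all compounds screened plus 3 SD, cutoff fixed separately per campaign (cut at about 7.5% in these data); inactive means the rest.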 What follows is part of a selection rich in actives, with near analogues and random picks from the rest.
Assay: FXN promoter activators, primary screen, cell-based, luciferase luminescence, HEK293 lucGAA850 (AID 540364);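 further: 0% = DMSO wells and 100% = 10 µM SAHA wells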
Details: HEK293 lucGAA850 FXN promoter luciferase reporter, 24 h; at 6 µM; active compounds read high; percent of 10 µM SAHA response

Row | Compound | activation
1 | CCCn1nnc2sc3c(c2c1=O)CCC(C)C3 (stereo not drawn) | 4.15% (inactive)
2 | COc1ccc(C(O)c2nc(-c3ccc(OC)nc3)cs2)cc1 (stereo not drawn) | 0.21% (inactive)
3 | O=[N+]([O-])c1ccc(C=Nc2ccc(Cl)cc2Cl)s1 | 9.39% (active)
4 | C[C@@]12C(=O)N(c3cccc(Br)c3)C(=O)N1[C@H](c1ccc(Cl)cc1)[C@@H]1C(=O)N(C3CCCCC3)C(=O)[C@@H]12 | 7.88% (active)
5 | COCOCCn1cc(CN2CCS(=O)(=O)N(Cc3ccc(-c4ccccc4)cc3)C(CC(C)C)C2=O)nn1 (stereo not drawn) | -0.25% (inactive)
6 | CCOc1ccc(Nc2oc(Cc3ccccc3)nc2C#N)cc1 | 7.76% (active)
7 | COc1ccccc1CNC(=O)C1Cc2ccccc2C(=O)O1 (stereo not drawn) | -0.56% (inactive)
8 | COc1ccc(CNC(=O)c2c(C)cc(=O)oc2C)cc1OC | -0.25% (inactive)
9 | Cc1cccc([C@@H]2[C@@H]3C(=O)N(Cc4ccccc4)C(=O)[C@@H]3[C@]3(Cc4ccc(Cl)cc4)C(=O)N(c4cccc(Cl)c4)C(=O)N23)c1 | 0.5% (inactive)
10 | CN(C)CCNC(=O)c1ccc(Cl)c2cc3ccccc3nc12 | 22.7% (active)
11 | Cc1ccc(C2CC(c3cccc(C)c3)n3nc(N)nc3N2)cc1 (stereo not drawn) | -0.54% (inactive)
12 | COc1ccccc1C1=Nc2cccc3cccc(c23)N1 | 11.7% (active)
13 | COc1ccc(NC(=O)CSCc2ccc([N+](=O)[O-])cc2)cc1OC | 0.83% (inactive)
14 | NC(=O)c1ccsc1NC(=O)COC(=O)COc1ccc(C=O)cc1 | 1.47% (inactive)
15 | N#CCSc1nc2c(c(=O)n1Cc1ccccc1)C1(CCCC1)Cc1ccccc1-2 | -0.71% (inactive)
16 | CN(N)c1nc(N2CCCC2)nc(N2CCCC2)n1 | 1.2% (inactive)
17 | CC1(Cc2ccccc2C#N)C(=O)Nc2ccc(-c3ccc4[nH]ccc4c3)cc21 (stereo not drawn) | -5.44% (inactive)
18 | CCn1c(=O)c(=O)n(CC)c2cc(S(=O)(=O)N3CCc4ccccc43)ccc21 | 0.26% (inactive)
19 | COc1ccccc1-c1cc(C(=O)N2CCCCC2)no1 | 3.83% (inactive)
20 | CCCN=C1N(C)C[C@@H]2[C@@H]3C(=O)N(Cc4ccccc4)C(=O)[C@@H]3[C@](C)(C(=O)OC)N12 | -0.73% (inactive)
21 | CCCCCCCCCCCC(=O)O | 9.07% (active)
22 | COc1ccc(CCNS(=O)(=O)c2cc3c(cc2C)NC(=O)CO3)cc1OC | -0.37% (inactive)

Row | Compound | activation
23 | Cc1cc(=O)oc2c3c(cc(OCC(=O)NCC(O)c4ccccc4)c12)OC(C)(C)CC3 (stereo not drawn) | 1.51% (inactive)
24 | CC12CCC(=O)C=C1CCC1C2C(O)CC2(C)C1CCC2(O)C(O)CO (stereo not drawn) | 0.74% (inactive)
25 | COc1cccc(-n2cc3c(c2-c2ccccc2)c(=O)n(C)c(=O)n3C)c1 | 1.09% (inactive)
26 | CCOCCCNC(=O)c1cc2c(=O)n3ccccc3nc2s1 | 3.92% (inactive)
27 | COc1ccc2[nH]c3nc(SCC(=O)NC4CC4)nnc3c2c1 | 0.57% (inactive)
28 | O=C(NC(CC(=O)N1CCN(c2ccccc2)CC1)c1ccccc1)c1ccccc1Cl (stereo not drawn) | -0.04% (inactive)
29 | CC[C@]1(C(=O)OC)[C@H]2C(=O)N(Cc3ccccc3)C(=O)[C@H]2[C@H]2CN=C(SCc3ccc(Cl)cc3)N21 | 17.8% (active)
30 | CC(C)c1ccc(S(=O)(=O)N2CCC3(CC2)OCCO3)cc1 | -0.76% (inactive)
31 | CCOc1cc(S(=O)(=O)NCc2ccc3c(c2)OCO3)ccc1F | 1.09% (inactive)
32 | O=C(N/N=C/C=C/c1ccco1)c1cccs1 | 11.9% (active)
33 | CC(C)c1ccc(NS(=O)(=O)c2cn(C)c(=O)n(C)c2=O)cc1 | 14.8% (active)
34 | Cc1cccc(C(=O)NC2CCN(CC(=O)Nc3cccc(Cl)c3)CC2)c1 | -1.24% (inactive)
35 | O=C(Nc1ccc2c(c1)OCCO2)c1cnccn1 | 7.89% (active)
36 | Oc1ccc(C2Nc3cccc4cccc(c34)N2)cc1 | 1.97% (inactive)
37 | Cc1cc(C(=O)NCCc2ccc(Cl)cc2)c(C)o1 | 3.56% (inactive)
38 | Cc1ccc(NC(=O)COc2ccc(/C=C3/NC(=O)NC3=O)cc2)cc1 | -1.99% (inactive)
39 | COc1ccc(Cl)cc1NC(=O)CN(C)C(=O)CCCc1c[nH]c2ccccc12 | 9.56% (active)
40 | COc1ccc(/C=C2\CCCC3C2=NN(C(=O)c2scnc2C)C3c2ccc(OC)cc2)cc1 (stereo not drawn) | 1.94% (inactive)
41 | Cc1ccsc1C(=O)NCCc1ccco1 | 2.23% (inactive)
42 | Cc1ccc(N2C(=O)N3[C@@H]4c5ccccc5OC[C@@H]4[C@@H](c4ccccc4)[C@@]3(C)C2=O)cc1 | -0.85% (inactive)
43 | CN(C(=O)c1cc2c(=O)n3ccccc3nc2s1)C1CCCCC1 | 8.38% (active)
44 | CCOc1ccc(NC(=S)N2CCCCCC2)cc1 | 1.3% (inactive)

Row | Compound | activation
45 | COC(=O)c1ccc(NC(=O)C23CC4CC(C2)CC(n2cnc(Cl)n2)(C4)C3)cc1 | 2.12% (inactive)
46 | COc1cc2c(cc1OC)C(C(=O)Nc1cc(C)c(OC)c(C)c1)CC(=O)N2 (stereo not drawn) | 1.49% (inactive)
47 | O=C1N=C(N2CCCC2)S/C1=C\c1cccc(Br)c1 | 8.18% (active)
48 | CO[C@H]1[C@@H]2C=CO[C@@H](O[C@H]3O[C@@H](CO)[C@H](O)[C@@H](O)[C@@H]3O)[C@@H]2[C@@]2(CO)O[C@@H]12 | -1.13% (inactive)
49 | C[C@H]1CN([C@@H](C)CO)C(=O)CCCn2cc(nn2)CO[C@@H]1CN(C)S(=O)(=O)c1ccc(-c2ccccc2)cc1 | -1.7% (inactive)
50 | CSCCC(NC(=O)COc1ccccc1)C(=O)OCC(=O)c1cc2ccccc2o1 (stereo not drawn) | -0.05% (inactive)
51 | CCN1C[C@@H]2[C@@H]3C(=O)N(Cc4ccccc4)C(=O)[C@@H]3[C@](C)(C1=O)N2C(=O)c1ccc(C(C)(C)C)cc1 | 1.3% (inactive)
52 | CCc1c(N=O)c(-c2ccccc2)n(O)[n+]1[O-] | 3.14% (inactive)
53 | CCCNC(=O)c1c(Cl)cnn1-c1ccc(C)cc1 | 7.7% (active)
54 | Cc1c(C(C)(C)O)[nH]c2ccc(C#N)cc12 | 2.02% (inactive)
55 | N#Cc1ccc(CSc2ncccn2)cc1 | 2.06% (inactive)
56 | O=C(NCC1(N2CCCCC2)CCCCC1)c1ccc(NS(=O)(=O)c2ccc(F)cc2)cc1 | 2.54% (inactive)
57 | Cc1noc(C)c1NC(=O)Nc1ccc2c(c1)C(=O)N([C@H](C)CO)C[C@H](C)[C@@H](CN(C)S(=O)(=O)c1cn(C)cn1)O2 | 0.14% (inactive)
58 | CN1C(=O)/C(=C\c2cc(Br)cs2)c2ccccc21 | 9.69% (active)
59 | Cc1[nH]c2ccccc2c1C(=O)C(C)Sc1nnc(C2CC2)o1 (stereo not drawn) | -0.9% (inactive)
60 | O=C1COc2ccc(C(=O)COC(=O)c3cccnc3Cl)cc2N1 | 1.97% (inactive)
61 | Cc1cc(C)n2nc(SCC(N)=O)nc2n1 | 0.08% (inactive)
62 | NC(=S)NN=C1CCCC(C(F)(F)F)C1 (stereo not drawn) | -0.39% (inactive)
63 | CC(C)CN(C(=O)CSc1nncn1C)C1CCS(=O)(=O)C1 (stereo not drawn) | 0.57% (inactive)
64 | CCCn1c(=NC(C)=O)c(C(=O)OCC)cc2c(=O)n3ccccc3nc21 | 5.78% (inactive)
65 | O=C(CNCCC1=CCCCC1)Nc1ccccc1N1CCCCCC1 | -0.31% (inactive)
66 | CN1CCc2nc(SC(C(=O)O)c3ccccc3)c(C#N)c(-c3cccs3)c2C1 (stereo not drawn) | 1.01% (inactive)

Row | Compound | activation
67 | COCCn1c(=NC(=O)c2ccccc2[N+](=O)[O-])sc2cc(S(C)(=O)=O)ccc21 | 8.06% (active)
68 | Cc1ccc(Nc2nc(-c3ccc(O)cc3O)cs2)nc1 | 2.15% (inactive)
69 | O=C1[C@H]2[C@@H](c3ccc(C(F)(F)F)cc3)N[C@]3(CCCN(Cc4ccc(Br)cc4)C3=O)[C@H]2C(=O)N1Cc1ccccc1 | -7.76% (inactive)
70 | Cc1ccc2cc(/C=N/Nc3ccc(C(=O)O)cc3)c(Cl)nc2c1 | 8.93% (active)
71 | COc1ccc(NS(=O)(=O)c2ccc3oc(SCC(N)=O)nc3c2)cc1 | -1.75% (inactive)
72 | COc1cccc(CNc2nc(NCc3cccs3)nc3ccsc23)c1 | -1.3% (inactive)
73 | O=C(CN1C(=O)NC2(CCCC2)C1=O)NCC1CCCO1 (stereo not drawn) | 0.59% (inactive)
74 | Cc1ccc(-c2ccc(CN3C(C(C)C)C(=O)N(Cc4cn(CCC5OCCO5)nn4)CCS3(=O)=O)cc2)cc1 (stereo not drawn) | -0.96% (inactive)
75 | COc1ccc(-n2cc(-c3ccccc3)c3c(=S)nc[nH]c32)cc1 | 8.54% (active)
76 | CCOC(=O)C1(C)CCCN(C(=O)c2cccc(Cl)c2)C1 (stereo not drawn) | -0.57% (inactive)
77 | CN1CCCc2cc(C#N)c(=O)[nH]c21 | -0.22% (inactive)
78 | O=C(NCCCNC(=O)c1ccccc1Cl)c1cnccn1 | 1.82% (inactive)
79 | O=C(Cc1ccccc1)Nc1ccc(C(=O)Nc2ccccc2C(=O)O)cc1 | -0.24% (inactive)
80 | CCCCc1nc2c(=O)[nH]c3ccccc3c2o1 | 3.48% (inactive)
81 | CCOc1cccc2cc(C(=O)OCC(=O)Nc3c(C)cccc3CC)c(=O)oc12 | 1.17% (inactive)
82 | CN(C(=O)c1ccccc1)c1nccnc1C#N | 1.95% (inactive)
83 | c1c2c(cc3sc(N4CCCCC4)nc13)OCCO2 | -6.92% (inactive)
84 | CC(=O)c1cnc(-c2ccccc2)s1 | -1.26% (inactive)
85 | CCN(CC)C(=O)CSc1nnc(CNc2ccc(F)cc2)n1Cc1ccco1 | -2.98% (inactive)
86 | COc1ccc(C2Nc3ccccc3C(=O)N2c2ccc(Cl)cc2)cc1Cn1cc([N+](=O)[O-])cn1 (stereo not drawn) | 10.7% (active)
87 | CCOc1cc2[nH]c(=O)n(CCC(=O)NCc3ccc(OC)cc3)c(=O)c2cc1OCC | 0.9% (inactive)
88 | COc1ccc(N2C(=O)CNC2=S)cc1 | -3.02% (inactive)
